Measurements reported in the supplement of paper PMC6555819.

The sequences below were run on RARb homodimer (NR concentration 270 nM) (assay: PBM binding z-score (relative to random genomic background probes); higher = stronger binding; sequences stand for … in GC…GCGATTGACAGCGTAGAATGAAGG).
Summary of the method: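 Binding buffer was PBS pH 7.4 with 2% milk, 0.02% Triton X-100, 1 mM DTT, 0.2 mg/mL BSA and 0.4 mg/ml salmon testes DNA. In it, ligand-free nuclear receptor dimers were incubated 1 h on custom Agilent 4×180K protein-binding microarrays carrying double-stranded probes. Antibodies against each partner (one per run) detected binding, and z-scores were calculated against random background probes after regression normalization of scanned fluorescence.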

Row | Sequence | PBM binding z-score
1 | CGAACTAGGTTAAGGACAGTGAATCTCCGCACGC | 1.1
2 | CATACAGGGTCAGCTAGGCGAGAGTAGGGACGGC | 3.12
3 | ACAGACAGGTGATGTAGGTAACTCAGGCTATCAT | 0.224
4 | TGAATGAGGTTATAAGATCAGGTAACGTTGCAAA | 0.391
5 | TCTCGGAGGACACGAAAGGTCAGAGCTCGACATC | 4.73
6 | TCTCGGAGGACACGAAGGTCAGAGCATTCCAGAG | 3.61
7 | ATATGTAGGTTAAGGATCATTCAGGTTGGTTCGC | 0.849
8 | CAAACTAGGTCAAGAGGTAAAAGTCCGCTTCCCG | 3.32
9 | TCTCGGCGGACACGAAAGGTCAGAGCTCGACATC | 4.12
10 | AGAACGAGGGCAATGAGTTGATATCACGGGTGGC | 1.12
11 | CCTACTGGGCCATTCAGACGTCATTGATCATATG | -0.514
12 | TTACCAAGGTGAGCTGAGTTCGTTGATCCAACTC | 0.421
13 | TCTTGTAGATCAAAGGTTAAGAACGCCGAAGCCT | 1.51
14 | TCTCGGAGGACACGAAGGTCAGACCTTTCCAGAG | 3.98
15 | ATCTCTAGGGAAAAGTTCAGTGAATCCCGAGGAT | 2.03
16 | CCTAGGAGGACAACAGGAGGTCAGAGCTGCCAGA | 3.64
17 | CCGACTGGGGCCGAAAGGTTACCATACCATCCGG | 2.41
18 | CAAACTAGGTGAAGAGGTCAAAGTCCGCTTCCCG | 4.7
19 | CCGACTGGGGCATAAGGTCACCATAAGCCAGCCC | 4.32
20 | CCTGGTTGGTCAAGGTCACACACGCTATAGGTAC | 4.45

Row | Sequence | PBM binding z-score
21 | AATACAGGGTCACTAGGCCAGGGTAGGTACGAAT | 3.44
22 | GCTGCTAGGTCAGGTTGGTCAGCGAACGGGTACG | 2.73
23 | CAAACTAGGTCAAGAGGTCAAAGTACGCTTCCCG | 5.69
24 | AGAATGAGGTTATTAAGATCAGGTAATTGCGGTC | 1.14
25 | TATCCTAGGTCATTGGGCCAGTATAGTACGCATC | 3.29
26 | TCTATTAGATGATTAGGGCAACCGAAACAGCGGA | 0.19
27 | ATCTCTAGGTCAGACTCAGTTCAGTGAAGAACGC | 3.14
28 | CGTCCAAGGTCGGCAGGTCAGTGAAAGCGACGTG | 3.1
29 | TGAATGAGGTTAAAGAGCAGGGAACGTGGCGTCG | 0.754
30 | CCTGGCAGGCCAATCTGGGTCACTCAAGGCTTGA | 2.28
31 | CCTTACGGGTCATTGACAGGTTATAGCATTTGGA | 3.04
32 | AGAATGAGTTTAAGATCAGGGAAACAGAATACAT | -0.102
33 | CCTACTGGGCCATTCAGAGGTAATTGATCATATG | -0.0878
34 | TCTGCTAGGTCAGTTGGTCAGCTATCGAGCTGCC | 2.69
35 | CCTACTGGGCTATCAGGTCATTGATATCAACGTT | 2.18
36 | CAAACTGGGTCAAGAGGTCAAAGTCCGCTTCCCG | 5.73
37 | CGTCCACGGTCAGCAGGTCAGTGAAAGCGACGTG | 3.48
38 | TCTTGTAGATCAAATGTTAAGAAAGCCGAAGCCT | -0.797
39 | GCTGCTAGGTCAACTGATGGTCCGCTAAAGCTCG | 3.41
40 | CCGATTGGGGCAGAAAGGTTACCATACCATCCGG | 2.03
